Compounds with a hit are over-represented: about 2.2% of the library has one in this group of screens.
LDHA block: blocks human lactate dehydrogenase A. purified LDHA, NADH/diaphorase-resazurin fluorescence; active compounds read low. P00338. actives 0.15% (n = 480,000). activity change, % (values are at about 110 or 230 µM); in the data active = activity change below about -30%; inconclusive = mostly about -25% to -30%
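Human LDH5 (2 nM) was incubated with 0.06 mM NADH and 0.2 mM pyruvate for 5 min at room temperature in Tris pH 7.4. Remaining NADH was coupled through diaphorase/resazurin, and resorufin fluorescence was read at 0 and 20 min.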
HepG2 tox: kills HepG2 cells in TGF-b inhibitor counter-screen; HepG2 CAGA-GFP viability, ATP luminescence, 18 h; Potency, µM (doses to about 46.1 µM), actives largely listed as cytotoxic; actives 0.76% (n = 410,000)
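HepG2 CAGA-GFP cells (1000/well, DMEM with 1% FBS) received compound, then TGF-beta at 500 pg/mL final, and were incubated 18 hours at 37 degrees C. Viability was read by CellTiter-Glo luminescence. Media-only wells were set as complete cell-killing and DMSO as no toxicity.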
ATXN viability: reduces viability in counter-screen for ATXN expression inhibitors. S2 cells (HEK-293 line with an ATXN2-luciferase reporter) viability, CellTiter-Fluor protease fluorescence, 24 h. Potency, µM (top dose mostly 56.7 µM), actives largely listed as cytotoxic. actives 0.49% (n = 400,000). AID 651635; also: nearly all actives have a fitted effect of over 40% in size
TGFb inhibitor: TGF-b pathway inhibition; HepG2 CAGA-GFP TGF-b/SMAD3 reporter, GFP fluorescence, 18 h; TGF-beta stimulated, 500 pg/mL final; Potency, µM (series often up to 46.1 µM), usual class: inhibitors; actives 1.2% (n = 410,000); also: nearly all actives have a fitted effect of over 65% in size
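HEPG2 CAGA-GFP cells (1000/well, DMEM with 1% FBS) were pre-incubated 2 h at 37 degrees C, given compound by pin tool, then stimulated with TGF-beta at 500 pg/mL final for 18 h before per-cell GFP fluorescence imaging.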
ATXN2 expr inh: inhibitors of ATXN2 expression. HEK-293 ATXN2-luciferase reporter, luminescence, 24 h. Potency, µM (top dose mostly 57 µM), hits mostly inhibitors. actives 0.72% (n = 360,000). AID 1745845; also: nearly all actives have a fitted effect of over 55% in size
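ATXN2-luciferase reporter cells (luciferase flanked by upstream and downstream ATXN2 gene portions) were treated 24 h at 37 °C with compounds at up to 57 uM. SteadyGlo luminescence gave expression; GF-AFC fluorescence gave viability.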
mIDH1 inhibitor: human IDH1 R132H inhibition. Potency, µM (titrated, usually from 76.6 µM), usual class: inhibitors. IDH1-R132H enzyme, NADPH consumption, diaphorase/resazurin fluorescence. O75874. actives 0.093% (n = 390,000); also: nearly all actives have a fitted effect of over 65% in size
Target sequence (O75874 whole entry R132H, stated change not applied): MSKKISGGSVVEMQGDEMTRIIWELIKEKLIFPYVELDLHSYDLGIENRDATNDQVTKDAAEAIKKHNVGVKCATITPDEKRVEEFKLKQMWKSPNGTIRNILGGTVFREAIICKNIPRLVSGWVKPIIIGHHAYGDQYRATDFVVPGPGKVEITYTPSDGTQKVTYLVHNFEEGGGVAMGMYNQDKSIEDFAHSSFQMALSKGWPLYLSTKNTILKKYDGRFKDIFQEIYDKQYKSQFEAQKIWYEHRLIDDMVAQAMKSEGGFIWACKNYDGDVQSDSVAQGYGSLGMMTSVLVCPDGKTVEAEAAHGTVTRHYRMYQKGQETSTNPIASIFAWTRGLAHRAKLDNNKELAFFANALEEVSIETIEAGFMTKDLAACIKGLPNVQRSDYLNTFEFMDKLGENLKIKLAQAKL
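IDH1-R132H (0.5 ug/mL dispensed) in pH 7.5 Tris buffer was preincubated 30 min with compound, then given a substrate mix of 0.016 mM NADPH and 2 mM alpha-KG for 80 min at room temperature; remaining NADPH was read by diaphorase/resazurin fluorescence.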
Large screens that a line does not name were inactive; ! = a repeat was not active. Unless noted, calls follow the shape of the dose curve; as a rule, active = well fitted curve in the direction sought with a large enough effect; inconclusive = small, poorly fitted or top-dose-only effect, or another doubt; inactive = no such curve, though single readings can be large; an effect the other way counts as inactive or inconclusive.

Cc1cc(C)c(OCCCNCc2ccccc2)c(Br)c1	ATXN viability inconclusive, TGFb inhibitor inconclusive (no result: ATXN2 expr inh)
CCOc1ccc(CCN2C(=O)C(=O)N([C@@H](CC(C)C)CN3CCC[C@@H]3CN3C(=O)C(=O)NC[C@@H]3CC(C)C)C[C@@H]2Cc2ccccc2)cc1	TGFb inhibitor 20µM, ATXN2 expr inh inconclusive (no result: ATXN viability, mIDH1 inhibitor)
Clc1ccc2nc(C3CCCCC3)c(Cc3ccccc3)n2c1	none (no result: mIDH1 inhibitor)
CC(C)(C)Cc1c(-c2ccc(Br)cc2)nc2ccc(Br)cn12	ATXN viability inconclusive, TGFb inhibitor 16µM
Cc1ccc(-c2n[nH]c3c2C(c2cccs2)N(c2ccc(Cl)cc2)C3=O)cc1 (configuration not stated)	HepG2 tox 12.6µM, ATXN viability inconclusive, TGFb inhibitor 11.2µM, ATXN2 expr inh inconclusive
CCN(CC)c1ccc(NC(=O)c2cc(S(N)(=O)=O)ccc2C)cc1	none (no result: HepG2 tox, ATXN viability, TGFb inhibitor, ATXN2 expr inh, mIDH1 inhibitor)
O=C(CC1OCC2CCCN2C1=O)Nc1ccc([N+](=O)[O-])cc1 (configuration not stated)	ATXN viability inconclusive
CCn1c(-c2cccc(OC)c2)nc2cc(NC(C)=O)cc(C(=O)N3CCCC(C(C)=O)C3)c21 (configuration not stated)	none (no result: LDHA block, HepG2 tox, TGFb inhibitor, ATXN2 expr inh, mIDH1 inhibitor)
Cc1ccc(CNCc2c(C(=O)O)n(Cc3ccccc3C)c3cc(C)ccc23)cc1	none
COc1ccc2[nH]c3c(c2c1)CCN1C(=O)N([C@@H](C)C(=O)NCc2ccco2)C(=O)[C@]31C	none
COc1ccc(CSCC(=O)N/N=C/c2ccccc2O)cc1	ATXN2 expr inh 25µM
CN1CC(O)(C(O)C(O)C(O)CO)SC1=S (configuration not stated)	none (no result: ATXN2 expr inh)
Cc1cc(OC(=O)c2ccco2)c(Sc2ccccc2[N+](=O)[O-])c(=O)o1	LDHA block -105.6
O=C(Oc1ccc(-c2ccccc2)cc1)C1C2CCCCC21 (configuration not stated)	none
CC1(C)CCC(=O)c2ccccc21	none
CC1CCCN(C(=O)COC(=O)CNS(=O)(=O)c2ccc3ccccc3c2)C1 (configuration not stated)	none
CCN(CC)c1ccc(C(=C2C=CC(=[N+](CC)CC)C=C2)c2ccc(N(CC)CC)cc2)cc1	HepG2 tox 11.2µM, TGFb inhibitor 2.24µM, ATXN2 expr inh inconclusive (no result: ATXN viability)
CN(C)c1ccc(-c2csc(C(O)(c3ccccc3)C(F)(F)F)n2)cc1 (configuration not stated)	HepG2 tox 16µM, TGFb inhibitor inconclusive (no result: mIDH1 inhibitor)
O=C(CNCC1CCCCC1)Nc1ccc(OC(F)(F)F)cc1	TGFb inhibitor 16µM
CCN(CC)c1ccc(C(=C2C=CC(=[N+](CC)CC)C=C2)c2ccccc2)cc1	HepG2 tox 1.78µM, ATXN viability 0.891µM, TGFb inhibitor inconclusive, ATXN2 expr inh 0.355µM
COc1ccc(S(=O)(=O)N2CCCCCC2)cc1C(=O)N(CC(C)C)C1CCS(=O)(=O)C1 (configuration not stated)	none
CCCCC(=O)OCC(=O)C1(O)Cc2c(O)c3c(c(O)c2C(OC2CC(NC(=O)C(F)(F)F)C(O)C(C)O2)C1)C(=O)c1c(OC)cccc1C3=O (configuration not stated)	ATXN viability 3.5µM, TGFb inhibitor inconclusive, ATXN2 expr inh 2.5µM
CCCN1C(C(=O)c2ccccc2)=C(OC(=O)c2ccc(C)cc2)c2ccccc2S1(=O)=O	none (no result: ATXN viability, ATXN2 expr inh)
COc1cc(C(F)(F)F)c(C(=O)N(C)Cc2cc(Cl)cc(Cl)c2)cn1	TGFb inhibitor inconclusive (no result: ATXN2 expr inh)
CN(C)CCNC(=O)c1cccc2nc3c(ccc4ccccc43)nc12	ATXN viability inconclusive, TGFb inhibitor inconclusive
Cc1cccc(OCCCCn2c(C3CC(=O)N(c4ccc(C)cc4C)C3)nc3ccccc32)c1 (configuration not stated)	ATXN viability inconclusive, TGFb inhibitor 10µM, ATXN2 expr inh inconclusive
CC(CNC(=S)Nc1cc(F)cc(F)c1)CSc1ccc(Cl)cc1 (configuration not stated)	ATXN viability inconclusive, TGFb inhibitor 18µM, ATXN2 expr inh inconclusive
Cc1ncc(C(O)c2ccc(N(C)C)cc2)n1Cc1ccccc1 (configuration not stated)	none (no result: ATXN2 expr inh)
COCC(C)n1c(C)cc(C(=O)COC(=O)c2cccn2C)c1C (configuration not stated)	ATXN2 expr inh 17.8µM
O=C(COc1ccccc1-c1ccccc1)N/N=C/c1ccc2ccccc2c1	ATXN viability inconclusive, TGFb inhibitor 7.1µM, ATXN2 expr inh inconclusive
CN(Cc1cnc2nc(N)nc(N)c2n1)c1ccc(C(=O)N[C@@H](CCC(=O)O)C(=O)O)cc1	ATXN viability inconclusive, ATXN2 expr inh 31.6µM!
O=C(CCl)N(Cc1cc(=O)[nH]c2ccccc12)c1ccccc1	ATXN viability inconclusive, TGFb inhibitor 11µM (no result: ATXN2 expr inh)
COc1ccc(NC(=O)CN(C)C(=O)c2cccc(NS(=O)(=O)c3ccc(Br)cc3)c2)cc1	ATXN viability inconclusive
CCn1cc(S(=O)(=O)c2cccc(Cl)c2)c(=O)c2cc(F)c(N3CCC(C)CC3)cc21	none (no result: ATXN viability, ATXN2 expr inh)
CN(C)c1ncc(C2=C(Cl)C(=O)C(N3CCCC3)=C(Cl)C2=O)s1	ATXN2 expr inh 25µM (no result: ATXN viability)
CN1CCN(CCCNC(=O)Cn2c(-c3cccs3)cc3ccccc32)CC1	none
Cc1ccc(NC2=CC(=O)C(=O)c3ccccc32)cc1	HepG2 tox 5µM, ATXN viability inconclusive, TGFb inhibitor 2.8µM
COc1ccc(CNC(=O)c2ccc3c(c2)N=C(C)c2c(C)ccc(C)c2S3)cc1	ATXN viability inconclusive, TGFb inhibitor inconclusive
Cc1ccc(S(=O)(=O)N(CC(O)Cn2c3ccccc3c3ccccc32)c2cccc(C(=O)NCCO)c2)cc1 (configuration not stated)	HepG2 tox 16µM, TGFb inhibitor 13µM, ATXN2 expr inh inconclusive (no result: ATXN viability)
COc1ccc(-n2nnnc2SCC(=O)N2CCOCC2)cc1	HepG2 tox 0.562µM
COc1ccccc1-c1coc2c(CN3CCCCC3C)c(O)ccc2c1=O (configuration not stated)	ATXN viability inconclusive
CC(C)=CCC/C(C)=C/CNC(=O)C[C@H]1C[C@H](C(=O)N2CCCCC2)[C@@]2(C)c3[nH]c4cc(-c5ccco5)ccc4c3CCN2C1=O	ATXN viability inconclusive, TGFb inhibitor inconclusive, ATXN2 expr inh inconclusive
CCN1CCC(O)(/C=C/c2ccc(C(C)C)cc2)C(C(=O)/C=C/c2ccc(C(C)C)cc2)C1 (configuration not stated)	HepG2 tox 12.6µM, TGFb inhibitor 8.91µM, ATXN2 expr inh inconclusive (no result: ATXN viability)
COc1ccc(C(=O)N/N=C/c2ccc(N(C)c3ccccc3)cc2)cc1	ATXN2 expr inh 26.7µM
